Among the data in ChEMBL document CHEMBL2218924, “A broad activity screen in support of a chemogenomic map for kinase signalling research and drug discovery” (Biochem J, 2013) are residual activity values, retold here.

The target in assay [1] is T1, Ephrin type-B receptor 1 (Homo sapiens) (UniProt P54762).
T1 sequence (whole entry): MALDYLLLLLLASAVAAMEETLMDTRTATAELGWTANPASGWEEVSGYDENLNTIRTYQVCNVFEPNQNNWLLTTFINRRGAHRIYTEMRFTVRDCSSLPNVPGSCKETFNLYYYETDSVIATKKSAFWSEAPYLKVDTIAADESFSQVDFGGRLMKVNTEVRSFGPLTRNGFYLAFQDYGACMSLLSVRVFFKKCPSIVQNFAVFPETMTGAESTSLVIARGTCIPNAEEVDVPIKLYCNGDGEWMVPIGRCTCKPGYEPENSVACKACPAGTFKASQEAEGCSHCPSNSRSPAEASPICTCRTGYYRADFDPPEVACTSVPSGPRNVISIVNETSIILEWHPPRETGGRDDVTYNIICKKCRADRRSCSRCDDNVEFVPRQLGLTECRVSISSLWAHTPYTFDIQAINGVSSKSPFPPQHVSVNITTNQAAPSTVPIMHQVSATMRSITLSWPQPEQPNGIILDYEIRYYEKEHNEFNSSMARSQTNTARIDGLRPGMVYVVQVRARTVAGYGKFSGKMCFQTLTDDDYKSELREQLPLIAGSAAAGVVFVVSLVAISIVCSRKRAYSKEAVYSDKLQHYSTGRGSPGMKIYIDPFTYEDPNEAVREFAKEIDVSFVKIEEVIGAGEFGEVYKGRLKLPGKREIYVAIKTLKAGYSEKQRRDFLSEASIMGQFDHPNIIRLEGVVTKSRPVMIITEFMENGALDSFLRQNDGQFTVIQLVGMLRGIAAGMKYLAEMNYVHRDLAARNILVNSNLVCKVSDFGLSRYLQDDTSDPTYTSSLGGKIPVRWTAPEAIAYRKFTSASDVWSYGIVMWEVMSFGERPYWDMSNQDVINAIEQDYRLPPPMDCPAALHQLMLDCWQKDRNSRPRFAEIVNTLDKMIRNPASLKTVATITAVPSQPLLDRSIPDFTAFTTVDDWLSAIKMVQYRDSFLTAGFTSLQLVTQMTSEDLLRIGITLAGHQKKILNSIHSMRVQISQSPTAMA
Conditions: at 10 µM; call rule not given here.

The target in assay [2] is T2, Ephrin type-B receptor 2 (Homo sapiens) (UniProt P29323).
T2 sequence (whole entry): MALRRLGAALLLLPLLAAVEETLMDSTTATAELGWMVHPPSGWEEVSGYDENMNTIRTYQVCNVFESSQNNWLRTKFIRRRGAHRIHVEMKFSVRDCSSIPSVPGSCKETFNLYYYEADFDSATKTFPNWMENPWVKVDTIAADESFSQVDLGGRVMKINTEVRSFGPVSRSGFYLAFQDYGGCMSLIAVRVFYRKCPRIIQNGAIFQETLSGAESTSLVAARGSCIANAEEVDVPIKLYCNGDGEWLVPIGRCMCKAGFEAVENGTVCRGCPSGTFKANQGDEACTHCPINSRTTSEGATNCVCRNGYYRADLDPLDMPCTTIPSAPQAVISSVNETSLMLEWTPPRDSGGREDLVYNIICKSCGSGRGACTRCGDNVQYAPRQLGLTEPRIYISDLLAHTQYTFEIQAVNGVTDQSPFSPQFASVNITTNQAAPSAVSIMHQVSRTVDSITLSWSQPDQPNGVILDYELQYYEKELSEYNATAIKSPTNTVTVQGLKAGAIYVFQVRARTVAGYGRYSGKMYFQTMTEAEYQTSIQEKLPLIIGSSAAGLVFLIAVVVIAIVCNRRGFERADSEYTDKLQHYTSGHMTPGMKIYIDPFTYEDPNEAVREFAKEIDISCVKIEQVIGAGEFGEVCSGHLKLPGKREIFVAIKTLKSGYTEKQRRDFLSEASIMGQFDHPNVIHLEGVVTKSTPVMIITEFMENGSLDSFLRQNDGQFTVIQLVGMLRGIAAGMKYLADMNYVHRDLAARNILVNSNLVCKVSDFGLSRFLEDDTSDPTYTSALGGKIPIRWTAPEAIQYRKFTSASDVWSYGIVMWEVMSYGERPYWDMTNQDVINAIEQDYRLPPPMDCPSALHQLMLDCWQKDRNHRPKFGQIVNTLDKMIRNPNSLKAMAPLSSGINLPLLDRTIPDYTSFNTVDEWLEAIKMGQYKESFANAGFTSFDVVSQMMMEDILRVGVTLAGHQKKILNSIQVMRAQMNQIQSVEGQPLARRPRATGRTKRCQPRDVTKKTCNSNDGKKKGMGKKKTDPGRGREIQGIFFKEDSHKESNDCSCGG
As to conditions: at 1 µM.

The target in assay [3] is T2, Ephrin type-B receptor 2 (Homo sapiens). As to conditions: at 10 µM.
Assay [4] addresses T3, Ephrin type-B receptor 3 (Homo sapiens) (UniProt P54753).
T3 sequence (whole entry): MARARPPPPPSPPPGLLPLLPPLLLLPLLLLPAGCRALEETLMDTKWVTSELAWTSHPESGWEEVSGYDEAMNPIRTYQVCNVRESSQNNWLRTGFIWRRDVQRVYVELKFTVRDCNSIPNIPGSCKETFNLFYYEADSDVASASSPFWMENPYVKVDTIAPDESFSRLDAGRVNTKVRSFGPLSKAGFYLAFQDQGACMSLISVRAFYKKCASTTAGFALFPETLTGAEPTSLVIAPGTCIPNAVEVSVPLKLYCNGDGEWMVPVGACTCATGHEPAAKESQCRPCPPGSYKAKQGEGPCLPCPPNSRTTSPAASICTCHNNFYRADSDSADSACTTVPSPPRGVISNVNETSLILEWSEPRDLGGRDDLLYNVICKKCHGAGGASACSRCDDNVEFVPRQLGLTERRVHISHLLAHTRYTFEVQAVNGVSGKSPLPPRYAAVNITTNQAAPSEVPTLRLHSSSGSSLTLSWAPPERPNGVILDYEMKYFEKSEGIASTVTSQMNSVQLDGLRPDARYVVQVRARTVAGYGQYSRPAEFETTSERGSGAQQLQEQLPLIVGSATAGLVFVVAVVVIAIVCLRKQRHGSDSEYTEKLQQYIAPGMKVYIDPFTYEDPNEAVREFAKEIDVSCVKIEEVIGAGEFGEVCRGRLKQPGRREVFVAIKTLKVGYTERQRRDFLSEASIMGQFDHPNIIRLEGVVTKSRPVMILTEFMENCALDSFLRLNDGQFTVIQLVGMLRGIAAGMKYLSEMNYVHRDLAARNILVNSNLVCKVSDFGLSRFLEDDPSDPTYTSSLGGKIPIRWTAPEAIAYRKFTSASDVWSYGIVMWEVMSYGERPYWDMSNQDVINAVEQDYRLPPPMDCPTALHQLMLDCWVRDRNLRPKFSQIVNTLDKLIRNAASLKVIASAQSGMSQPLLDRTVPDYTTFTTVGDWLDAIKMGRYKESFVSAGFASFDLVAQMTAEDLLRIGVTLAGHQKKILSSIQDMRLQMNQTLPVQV
As to conditions: at 1 µM.

Assay [5] has as its target T3, Ephrin type-B receptor 3 (Homo sapiens). Conditions: at 10 µM.
Assay [6] addresses T4, Ephrin type-B receptor 4 (Homo sapiens) (UniProt P54760).
T4 sequence (whole entry): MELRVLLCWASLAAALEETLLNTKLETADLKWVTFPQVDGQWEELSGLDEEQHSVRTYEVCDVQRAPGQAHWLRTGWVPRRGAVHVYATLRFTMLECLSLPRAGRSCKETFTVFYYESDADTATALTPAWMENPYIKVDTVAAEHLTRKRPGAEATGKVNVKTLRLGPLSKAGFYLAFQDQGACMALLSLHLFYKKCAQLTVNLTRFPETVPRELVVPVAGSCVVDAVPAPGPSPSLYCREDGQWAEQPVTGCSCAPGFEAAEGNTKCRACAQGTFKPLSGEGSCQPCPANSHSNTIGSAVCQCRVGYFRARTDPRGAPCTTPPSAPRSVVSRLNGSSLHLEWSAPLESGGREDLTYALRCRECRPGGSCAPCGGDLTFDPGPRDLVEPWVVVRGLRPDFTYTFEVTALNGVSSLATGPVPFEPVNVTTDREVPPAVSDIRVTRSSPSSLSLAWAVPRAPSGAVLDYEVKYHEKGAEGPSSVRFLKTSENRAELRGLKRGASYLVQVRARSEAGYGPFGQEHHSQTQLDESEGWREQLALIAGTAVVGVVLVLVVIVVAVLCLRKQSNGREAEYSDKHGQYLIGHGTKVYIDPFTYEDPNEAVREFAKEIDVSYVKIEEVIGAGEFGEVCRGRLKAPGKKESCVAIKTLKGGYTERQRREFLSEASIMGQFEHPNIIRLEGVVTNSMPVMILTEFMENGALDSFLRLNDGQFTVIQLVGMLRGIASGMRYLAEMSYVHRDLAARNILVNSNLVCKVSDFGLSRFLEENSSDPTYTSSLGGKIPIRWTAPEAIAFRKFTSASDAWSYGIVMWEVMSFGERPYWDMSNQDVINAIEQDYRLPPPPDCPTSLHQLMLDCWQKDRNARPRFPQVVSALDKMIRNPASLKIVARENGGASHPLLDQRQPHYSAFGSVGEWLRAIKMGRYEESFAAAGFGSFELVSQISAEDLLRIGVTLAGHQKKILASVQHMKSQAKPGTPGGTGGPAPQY
Conditions: at 1 µM.

Assay [7] concerns the target T4, Ephrin type-B receptor 4 (Homo sapiens). Conditions: at 10 µM.
Assay [8] has as its target Receptor tyrosine-protein kinase erbB-4 (Homo sapiens) (UniProt Q15303). As to conditions: at 1 µM.
Assay [9] shares this target. As to conditions: at 10 µM.
Assay [10] has as its target Focal adhesion kinase 1 (Homo sapiens) (UniProt Q05397). As to conditions: at 1 µM.

One may read the residual activity as the signal under treatment as a percentage of the control signal.

Chain of Receptor tyrosine-protein kinase erbB-4 (Homo sapiens) (Q15303 whole entry): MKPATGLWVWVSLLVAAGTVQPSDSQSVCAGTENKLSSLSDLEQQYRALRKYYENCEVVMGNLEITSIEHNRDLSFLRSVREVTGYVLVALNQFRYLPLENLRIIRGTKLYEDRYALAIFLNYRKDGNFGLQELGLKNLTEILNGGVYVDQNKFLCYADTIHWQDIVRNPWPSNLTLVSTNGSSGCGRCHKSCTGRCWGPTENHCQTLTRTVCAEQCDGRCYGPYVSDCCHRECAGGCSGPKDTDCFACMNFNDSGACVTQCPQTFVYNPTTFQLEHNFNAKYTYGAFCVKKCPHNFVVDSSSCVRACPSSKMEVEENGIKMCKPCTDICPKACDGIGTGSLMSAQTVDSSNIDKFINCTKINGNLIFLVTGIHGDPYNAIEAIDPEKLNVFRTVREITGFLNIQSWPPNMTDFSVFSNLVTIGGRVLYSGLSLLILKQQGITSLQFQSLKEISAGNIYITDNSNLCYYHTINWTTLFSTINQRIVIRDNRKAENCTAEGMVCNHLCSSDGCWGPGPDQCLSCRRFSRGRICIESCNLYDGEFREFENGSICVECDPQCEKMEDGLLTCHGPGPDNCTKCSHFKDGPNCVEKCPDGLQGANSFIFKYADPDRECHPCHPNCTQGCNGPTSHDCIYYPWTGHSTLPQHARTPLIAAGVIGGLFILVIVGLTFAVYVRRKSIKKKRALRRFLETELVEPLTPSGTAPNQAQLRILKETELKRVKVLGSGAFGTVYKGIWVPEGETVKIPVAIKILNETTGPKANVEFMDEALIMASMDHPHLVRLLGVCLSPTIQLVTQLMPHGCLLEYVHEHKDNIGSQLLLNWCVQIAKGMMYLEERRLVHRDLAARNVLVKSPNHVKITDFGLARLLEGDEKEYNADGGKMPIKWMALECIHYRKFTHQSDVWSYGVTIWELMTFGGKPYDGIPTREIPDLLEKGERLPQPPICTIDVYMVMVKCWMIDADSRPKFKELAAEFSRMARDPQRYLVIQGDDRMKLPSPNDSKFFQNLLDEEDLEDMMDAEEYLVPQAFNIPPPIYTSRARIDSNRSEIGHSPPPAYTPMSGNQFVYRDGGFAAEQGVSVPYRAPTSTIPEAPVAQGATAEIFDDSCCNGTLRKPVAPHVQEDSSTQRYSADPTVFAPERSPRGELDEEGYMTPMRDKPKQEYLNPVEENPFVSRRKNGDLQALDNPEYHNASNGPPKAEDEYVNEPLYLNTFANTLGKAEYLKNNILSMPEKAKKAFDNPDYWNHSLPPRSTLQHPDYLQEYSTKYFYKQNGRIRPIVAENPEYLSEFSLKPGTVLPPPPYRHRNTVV
Chain of Focal adhesion kinase 1 (Homo sapiens) (Q05397 2-1052 limits assumed): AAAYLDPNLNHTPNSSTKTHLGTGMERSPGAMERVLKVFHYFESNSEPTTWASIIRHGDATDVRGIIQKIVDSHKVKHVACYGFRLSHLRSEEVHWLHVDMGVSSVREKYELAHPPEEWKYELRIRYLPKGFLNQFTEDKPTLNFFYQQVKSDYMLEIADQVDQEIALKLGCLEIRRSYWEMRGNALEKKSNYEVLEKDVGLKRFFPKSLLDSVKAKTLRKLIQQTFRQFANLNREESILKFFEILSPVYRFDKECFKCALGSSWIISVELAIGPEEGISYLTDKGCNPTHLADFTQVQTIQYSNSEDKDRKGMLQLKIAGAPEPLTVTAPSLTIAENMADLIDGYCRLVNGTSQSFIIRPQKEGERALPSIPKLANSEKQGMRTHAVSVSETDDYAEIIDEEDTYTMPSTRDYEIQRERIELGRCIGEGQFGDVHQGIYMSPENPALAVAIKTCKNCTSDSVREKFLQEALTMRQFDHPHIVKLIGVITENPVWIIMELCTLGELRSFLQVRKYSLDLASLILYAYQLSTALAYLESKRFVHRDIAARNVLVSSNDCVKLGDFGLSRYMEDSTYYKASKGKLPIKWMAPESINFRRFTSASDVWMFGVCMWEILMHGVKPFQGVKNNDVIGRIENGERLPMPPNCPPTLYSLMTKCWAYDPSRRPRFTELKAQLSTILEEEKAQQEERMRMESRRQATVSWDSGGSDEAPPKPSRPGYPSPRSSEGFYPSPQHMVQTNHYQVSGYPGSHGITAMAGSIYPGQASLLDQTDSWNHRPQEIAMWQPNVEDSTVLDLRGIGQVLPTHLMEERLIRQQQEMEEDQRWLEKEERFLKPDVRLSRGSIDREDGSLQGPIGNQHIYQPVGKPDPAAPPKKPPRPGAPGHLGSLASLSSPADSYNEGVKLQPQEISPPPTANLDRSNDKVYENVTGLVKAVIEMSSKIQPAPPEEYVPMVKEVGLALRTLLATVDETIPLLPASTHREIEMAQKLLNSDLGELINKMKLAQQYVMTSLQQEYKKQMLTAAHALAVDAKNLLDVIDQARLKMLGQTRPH

Regarding `Nc1n[nH]c2nnc(-c3c(-c4ccccc4)nn4ccccc34)cc12`, the residual activity is 87% in [1]; 117% in [2]; 110% in [3]; 101% (inactive) in [4]; 104% in assay [5]; 83% in [6]. Besides, the residual activity came to 67% in assay [7], 81% in [8], 57% in assay [9] and 96% in assay [10].
